PubChem BioAssay AID1159580 (chemical genetic matrix, 2015)
The whole screen tested about 5,500 compounds, of which about 2,000 (36%) were called active. Another 18% or so got no clear call; they are omitted. Rule as the data show it: active = normalized growth mostly below about 0.91 (no sharp cut-off); inconclusive = no clear call, values can overlap the other calls; inactive = mostly above about 0.92. The list shows a part of the results.

Assay: chemical genetic growth profiling, strain panel (AID 1159580);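 also: tested at 20 µM; growth read once vehicle control cultures reached saturation at 30 °C; 1 = growth at the plate median or of vehicle wells; lower values mean less growth of the strain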
Conditions: growth OD
[1] = S. cerevisiae deletion strains, locus YDR150W, strain NUM1, active compounds read low
[2] = S. cerevisiae deletion strains, locus YHR030C, strain SLT2, active compounds read low
[3] = S. cerevisiae deletion strains, locus YJR075W, strain HOC1, active compounds read low
[4] = S. cerevisiae deletion strains, locus YNL153C, strain GIM3, active compounds read low
[5] = S. cerevisiae deletion strains, locus YPL055C, strain LGE1, active compounds read low
[6] = S. cerevisiae deletion strains, locus YPL241C, strain CIN2, active compounds read low

Measured: normalized growth

Cc1cc(=O)n2[nH]cnc2n1
inactive: S. cerevisiae deletion strains, locus YAL013W, strain DEP1, active compounds read low 1.05 | S. cerevisiae deletion strains, locus YBR229C, strain ROT2, active compounds read low 1.01 | S. cerevisiae deletion strains, locus YDL101C, strain DUN1, active compounds read low 1.06 | S. cerevisiae deletion strains, locus YDL134C, strain PPH21, active compounds read low 0.964 | [1] 1.05 | S. cerevisiae deletion strains, locus YEL061C, strain CIN8, active compounds read low 1 | S. cerevisiae deletion strains, locus YGR078C, strain PAC10, active compounds read low 1.05 | [2] 1.14 | S. cerevisiae deletion strains, locus YHR087W, strain rtc3, active compounds read low 0.99 | S. cerevisiae deletion strains, locus YJR043C, strain POL32, active compounds read low 1.08 | [3] 1.02 | S. cerevisiae deletion strains, locus YKL190W, strain CNB1, active compounds read low 0.997 | S. cerevisiae deletion strains, locus YLR039C, strain RIC1, active compounds read low 0.977 | S. cerevisiae deletion strains, locus YLR058C, strain SHM2 (second series), active compounds read low 0.996 | S. cerevisiae deletion strains, locus YLR085C, strain ARP6, active compounds read low 1.01 | S. cerevisiae deletion strains, locus YLR262C, strain YPT6, active compounds read low 0.964 | S. cerevisiae deletion strains, locus YML094W, strain GIM5, active compounds read low 0.985 | S. cerevisiae deletion strains, locus YMR219W, strain ESC1, active compounds read low 0.99 | S. cerevisiae deletion strains, locus YMR263W, strain SAP30, active compounds read low 1.02 | [4] 1.03 | S. cerevisiae deletion strains, locus YNL298W, strain CLA4 (second series), active compounds read low 1.01 | S. cerevisiae deletion strains, locus YNL322C, strain KRE1, active compounds read low 1 | S. cerevisiae deletion strains, locus YNR030W, strain Alg12, active compounds read low 1.02 | [5] 0.997 | [6] 1.01 | S. cerevisiae deletion strains, locus YPR135W, strain CTF4, active compounds read low 1.09 | S. cerevisiae strains, strain wild type, active compounds read low 1.01

NCCS(=O)(=O)O
inactive: S. cerevisiae deletion strains, locus YAL021C, strain ccr4, active compounds read low 0.965 | S. cerevisiae deletion strains, locus YAL026C, strain drs2, active compounds read low 0.978 | S. cerevisiae deletion strains, locus YAL030W, strain snc1, active compounds read low 0.981 | S. cerevisiae deletion strains, locus YAL040C, strain CLN3, active compounds read low 1 | S. cerevisiae deletion strains, locus YBL061C, strain skt5, active compounds read low 0.984 | S. cerevisiae deletion strains, locus YBR009C, strain hhf1, active compounds read low 0.981 | S. cerevisiae deletion strains, locus YBR023C, strain chs3, active compounds read low 0.982 | S. cerevisiae deletion strains, locus YBR171W, strain sec66, active compounds read low 0.97 | S. cerevisiae deletion strains, locus YBR231C, strain swc5, active compounds read low 0.983 | S. cerevisiae deletion strains, locus YBR279W, strain paf1, active compounds read low 0.985 | S. cerevisiae deletion strains, locus YCL011C, strain gbp2, active compounds read low 0.965 | S. cerevisiae deletion strains, locus YCL016C, strain dcc1, active compounds read low 0.984 | S. cerevisiae deletion strains, locus YCL061C, strain MRC1 (second series), active compounds read low 1 | S. cerevisiae deletion strains, locus YCL061C, strain MRC1, active compounds read low 0.98 | S. cerevisiae deletion strains, locus YCL069W, strain vba3, active compounds read low 0.976 | S. cerevisiae deletion strains, locus YCR088W, strain abp1, active compounds read low 0.978 | S. cerevisiae deletion strains, locus YDL005C, strain med2, active compounds read low 0.984 | S. cerevisiae deletion strains, locus YDL040C, strain nat1, active compounds read low 0.986 | S. cerevisiae deletion strains, locus YDR001C, strain nth1, active compounds read low 0.983 | S. cerevisiae deletion strains, locus YDR069C, strain doa4, active compounds read low 0.98 | S. cerevisiae deletion strains, locus YDR137W, strain rgp1, active compounds read low 0.971 | [1] 1.01 | S. cerevisiae deletion strains, locus YDR159W, strain sac3, active compounds read low 0.952 | S. cerevisiae deletion strains, locus YDR195W, strain ref2 0.924 | S. cerevisiae deletion strains, locus YDR297W, strain sur2, active compounds read low 0.979 | S. cerevisiae deletion strains, locus YDR334W, strain swr1, active compounds read low 0.948 | S. cerevisiae deletion strains, locus YDR335W, strain msn5, active compounds read low 0.969 | S. cerevisiae deletion strains, locus YDR363W, strain ESC2, active compounds read low 1 | S. cerevisiae deletion strains, locus YDR392W, strain spt3, active compounds read low 0.977 | S. cerevisiae deletion strains, locus YEL003W, strain gim4, active compounds read low 0.975 | S. cerevisiae deletion strains, locus YEL037C, strain rad23, active compounds read low 0.975 | S. cerevisiae deletion strains, locus YEL061C, strain CIN8 (second series), active compounds read low 0.97 | S. cerevisiae deletion strains, locus YER002W, strain NOP16, active compounds read low 0.984 | S. cerevisiae deletion strains, locus YER015W, strain faa2, active compounds read low 0.971 | S. cerevisiae deletion strains, locus YER016W, strain bim1, active compounds read low 0.975 | S. cerevisiae deletion strains, locus YER111C, strain swi4, active compounds read low 0.967 | S. cerevisiae deletion strains, locus YER155C, strain BEM2 (second series), active compounds read low 0.978 | S. cerevisiae deletion strains, locus YFR010W, strain ubp6, active compounds read low 0.959 | S. cerevisiae deletion strains, locus YGL167C, strain pmr1, active compounds read low 0.977 | S. cerevisiae deletion strains, locus YGL173C, strain kem1, active compounds read low 0.971 | S. cerevisiae deletion strains, locus YGL227W, strain vid30, active compounds read low 0.984 | S. cerevisiae deletion strains, locus YGL240W, strain doc1, active compounds read low 0.961 | S. cerevisiae deletion strains, locus YGL253W, strain hxk2, active compounds read low 0.986 | S. cerevisiae deletion strains, locus YHR013C, strain ard1, active compounds read low 0.968 | S. cerevisiae deletion strains, locus YHR027C, strain rpn1, active compounds read low 0.967 | [2] 0.943 | S. cerevisiae deletion strains, locus YHR079C, strain IRE1, active compounds read low 0.966 | S. cerevisiae deletion strains, locus YHR142W, strain chs7, active compounds read low 0.964 | S. cerevisiae deletion strains, locus YJL092W, strain hpr5, active compounds read low 0.963 | S. cerevisiae deletion strains, locus YJL095W, strain BCK1 (second series), active compounds read low 0.972 | S. cerevisiae deletion strains, locus YJL095W, strain BCK1, active compounds read low 0.998 | S. cerevisiae deletion strains, locus YJL115W, strain asf1, active compounds read low 0.958 | S. cerevisiae deletion strains, locus YJL129C, strain trk1, active compounds read low 0.961 | S. cerevisiae deletion strains, locus YJL154C, strain vps35, active compounds read low 0.974 | S. cerevisiae deletion strains, locus YJL164C, strain tpk1, active compounds read low 0.986 | S. cerevisiae deletion strains, locus YJL166W, strain qcr8, active compounds read low 0.986 | S. cerevisiae deletion strains, locus YJL187C, strain SWE1, active compounds read low 0.982 | S. cerevisiae deletion strains, locus YJR066W, strain TOR1, active compounds read low 0.92 | [3] 0.999 | S. cerevisiae deletion strains, locus YKL160W, strain elf1, active compounds read low 0.983 | S. cerevisiae deletion strains, locus YKR026C, strain gcn3, active compounds read low 0.967 | S. cerevisiae deletion strains, locus YKR091W, strain srl3, active compounds read low 0.979 | S. cerevisiae deletion strains, locus YLL001W, strain dnm1, active compounds read low 0.97 | S. cerevisiae deletion strains, locus YLL026W, active compounds read low 0.982 | S. cerevisiae deletion strains, locus YLL041C, strain sdh2, active compounds read low 0.971 | S. cerevisiae deletion strains, locus YLR027C, strain aat2, active compounds read low 0.981 | S. cerevisiae deletion strains, locus YLR113W, strain HOG1, active compounds read low 1.02 | S. cerevisiae deletion strains, locus YLR221C, strain rsa3, active compounds read low 0.982 | S. cerevisiae deletion strains, locus YLR258W, strain gsy2, active compounds read low 0.987 | S. cerevisiae deletion strains, locus YLR262C, strain YPT6 (second series), active compounds read low 0.99 | S. cerevisiae deletion strains, locus YLR320W, strain mms22, active compounds read low 0.972 | S. cerevisiae deletion strains, locus YLR342W, strain FKS1, active compounds read low 0.985 | S. cerevisiae deletion strains, locus YLR357W, strain rsc2, active compounds read low 0.972 | S. cerevisiae deletion strains, locus YLR370C, strain arc18, active compounds read low 0.981 | S. cerevisiae deletion strains, locus YLR384C, strain iki3, active compounds read low 0.977 | S. cerevisiae deletion strains, locus YML120C, strain ndi1, active compounds read low 0.963 | S. cerevisiae deletion strains, locus YMR058W, strain fet3, active compounds read low 0.97 | S. cerevisiae deletion strains, locus YMR125W, strain sto1, active compounds read low 0.954 | S. cerevisiae deletion strains, locus YMR129W, active compounds read low 0.978 | S. cerevisiae deletion strains, locus YMR205C, strain PFK2, active compounds read low 1 | S. cerevisiae deletion strains, locus YMR231W, strain pep5, active compounds read low 0.985 | S. cerevisiae deletion strains, locus YMR307W, strain GAS1, active compounds read low 1 | S. cerevisiae deletion strains, locus YNL071W, strain lat1, active compounds read low 0.981 | S. cerevisiae deletion strains, locus YNL128W, strain TEP1, active compounds read low 1 | [4] 1.04 | S. cerevisiae deletion strains, locus YNL175C, strain NOP13, active compounds read low 1.01 | S. cerevisiae deletion strains, locus YNL183C, strain NPR1, active compounds read low 0.939 | S. cerevisiae deletion strains, locus YNL197C, strain WHI3, active compounds read low 0.993 | S. cerevisiae deletion strains, locus YNL209W, strain ssb2, active compounds read low 0.973 | S. cerevisiae deletion strains, locus YNL224C, strain SQS1, active compounds read low 1 | S. cerevisiae deletion strains, locus YNL248C, strain rpa49, active compounds read low 0.944 | S. cerevisiae deletion strains, locus YNL322C, strain KRE1 (second series), active compounds read low 0.971 | S. cerevisiae deletion strains, locus YNR049C, strain mso1, active compounds read low 0.975 | S. cerevisiae deletion strains, locus YOR001W, strain rrp6, active compounds read low 0.957 | S. cerevisiae deletion strains, locus YOR070C, strain gyp1, active compounds read low 0.992 | S. cerevisiae deletion strains, locus YOR080W, strain dia2, active compounds read low 0.978 | S. cerevisiae deletion strains, locus YOR083W, strain WHI5 (second series), active compounds read low 1.03 | S. cerevisiae deletion strains, locus YOR083W, strain WHI5, active compounds read low 0.976 | S. cerevisiae deletion strains, locus YOR106W, strain vam3, active compounds read low 0.97 | S. cerevisiae deletion strains, locus YOR231W, strain MKK1, active compounds read low 0.954 | S. cerevisiae deletion strains, locus YOR265W, strain rbl2, active compounds read low 0.976 | S. cerevisiae deletion strains, locus YOR270C, strain vph1, active compounds read low 0.949 | S. cerevisiae deletion strains, locus YOR290C, strain snf2, active compounds read low 0.999 | S. cerevisiae deletion strains, locus YPL051W, strain arl3, active compounds read low 0.99 | [5] 1 | S. cerevisiae deletion strains, locus YPL078C, strain atp4, active compounds read low 0.966 | S. cerevisiae deletion strains, locus YPL106C, strain sse1, active compounds read low 0.947 | S. cerevisiae deletion strains, locus YPL240C, strain hsp82, active compounds read low 0.994 | [6] 1 | S. cerevisiae deletion strains, locus YPL256C, strain CLN2, active compounds read low 0.957
